From PubChem
Vif-APOBEC3F blk: inhibitors of Vif-A3F interaction. HeLa A3F-eYFP + Vif (tagged APOBEC3F with the HIV-1 protein that degrades it), YFP fluorescence increase. Potency, µM (top dose mostly 46.1 µM), inactives show top-dose activity, negative = active. 390,000 tested, 0.2% active; also: potency is read from the fitted curve at half-maximal effect; % of control where 0% means no effect; nearly all actives have a fitted effect of over 65% in size
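Fluorescence increase (Ex 488/Em 500-530) after overnight compound treatment at 37 deg C flags inhibition of Vif-driven A3F-eYFP loss in stable HeLa A3F-eYFP/Vif cells seeded overnight beforehand.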
12-LOX inh: ALOX12 (human) lipoxygenase inhibition; P18054; purified 12hLO, xylenol orange hydroperoxide absorbance; Potency, µM (doses to about 108 µM), without a hit: at the highest dose activity change, negative = inhibition, most hits filed as inhibitors; 580,000 tested, 1.1% active; AID 1671190; also: potency is read from the fitted curve at half-maximal effect; % is scaled to controls: 0 for no effect and ±100 for the full control effect
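Purified human 12hLO at 150 nM in 25 mM Hepes, 0.01% Triton X-100, pH 7.0, preincubated 15 min at room temperature with compound. Reaction started with 40 uM arachidonic acid, 30 min at room temperature. Hydroperoxide measured by Fe-xylenol orange, 573/405 nm absorbance ratio.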
Glioma ERSR ind: induces the endoplasmic reticulum stress response in human glioma cells; U87-MG GRP78 promoter luciferase reporter, 16 h; Potency, µM, without a hit: at the top dose activation, actives largely listed as activators; 420,000 tested, 0.02% active; also: potency is read from the fitted curve at half-maximal effect; series mostly up to about 76 µM; % of control where 0% means no effect; nearly all actives have a fitted effect of over 35% in size
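Stably transfected U87-MG human glioma cells carrying a GRP78-based luminescent sensor were seeded at 1000 cells/well, pin-dosed with compounds and incubated 16 h. Luciferase reagent was then added, and end-point luminescence was read after 10 min at room temperature.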
Vif-A3G inh: blocks the Vif interaction with human APOBEC3G | HeLa A3G-eYFP + Vif (tagged APOBEC3G with the HIV-1 protein that degrades it), YFP fluorescence, overnight | 410,000 tested, 0.076% active | Q9HC16 | Potency, µM (titrated, usually from 46.1 µM), without a hit: at the top dose activity, negative = active, hits mostly inhibitors | AID 602310; also: potency is read from the fitted curve at half-maximal effect; % is scaled to controls: 0 for no effect and ±100 for the full control effect; nearly all actives have a fitted effect of over 60% in size
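Read-out is eYFP fluorescence (Ex 488/Em 500-530) from Vif-expressing HeLa A3G-eYFP cells; more signal means A3G escaped Vif-mediated degradation. Cells plated overnight, compound pinned in, incubated overnight at 37 deg C.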
TRPML1 inh: blocks the human TRPML1 channel. Q9GZU1. TRPML1-inducible cells, Ca2+ dye fluorescence, FDSS; stronger effect = lower value; inhibition of EC80 agonist-evoked calcium signal. activity change, negative = inhibition, % (no concentration beside the values). 390,000 tested, 0.02% active. AID 624415; in the data active = activity change below about -50%; inconclusive = between about -30% and that limit;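 also: stimulus is agonist 54-4 at its EC80 concentration; % is scaled to controls: 0 for no effect and ±100 for the full control effect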
Target sequence (Q9GZU1 whole entry, looked up): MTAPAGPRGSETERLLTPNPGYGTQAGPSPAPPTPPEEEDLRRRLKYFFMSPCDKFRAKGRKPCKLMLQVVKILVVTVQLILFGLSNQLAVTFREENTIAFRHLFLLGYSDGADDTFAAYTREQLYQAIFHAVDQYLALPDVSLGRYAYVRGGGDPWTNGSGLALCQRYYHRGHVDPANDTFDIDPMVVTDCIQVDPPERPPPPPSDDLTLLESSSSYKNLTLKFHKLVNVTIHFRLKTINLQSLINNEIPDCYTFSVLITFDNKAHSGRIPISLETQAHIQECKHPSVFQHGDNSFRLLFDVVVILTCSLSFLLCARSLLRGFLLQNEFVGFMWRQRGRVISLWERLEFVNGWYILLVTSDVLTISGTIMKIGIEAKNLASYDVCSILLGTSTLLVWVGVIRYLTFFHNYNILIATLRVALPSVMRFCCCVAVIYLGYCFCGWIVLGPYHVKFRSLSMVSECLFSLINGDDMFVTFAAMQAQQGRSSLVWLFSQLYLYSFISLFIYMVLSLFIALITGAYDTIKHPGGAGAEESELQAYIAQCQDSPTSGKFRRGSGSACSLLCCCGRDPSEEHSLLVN
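TRPML1-DL cells, Tet-induced overnight (~16 h, 37 °C) at 1,500 cells/well, were loaded with Ca8 no-wash dye plus quencher for 45-90 min at room temperature. Compounds were pinned during FDSS kinetic reading; agonist 54-4 at EC80 (4 uM final) then added.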
TRPML1 ag: agonists of human TRPML1 channel; Q9GZU1; TRPML1-expressing cells, Ca2+ dye fluorescence, FDSS; activation, % (no concentration beside the values); 410,000 tested, 0.12% active; AID 624414; in the data active = activation above about 50%; inconclusive = mostly about 30% to 49%; also: 0% is about no effect
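TRPML1-DL cells, Tet-induced overnight (~16 h, 37 degrees C), loaded 45-90 min at room temperature with Ca8 no-wash calcium dye plus quencher. FDSS fluorescence: 10 s baseline, compound pin-transfer, 110 s agonist read, then EC80 54-4 (4uM final) and 110 s antagonist read.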
An asterisk follows results filed as active; ? = inconclusive; / = no result shown; ! = not confirmed by another sample; [ ] = another dose, or the depositor's remark. Hits are enriched below; roughly 1.3% of the tested compounds scored in any of these assays. Unless noted, calls follow the shape of the dose curve; as a rule, active = well fitted curve in the direction sought with a large enough effect; inconclusive = small, poorly fitted or top-dose-only effect, or another doubt; inactive = no such curve, though single readings can be large; an effect the other way counts as inactive or inconclusive.

SMILES	Vif-APOBEC3F blk	12-LOX inh	Glioma ERSR ind	Vif-A3G inh	TRPML1 inh	TRPML1 ag
O=c1c(O)cccc2cc(O)c(O)c(O)c12	-34%	13µM*	1%	-1%	5	-1
C[n+]1ccc(/C=C/c2c[nH]c3ccc(F)cc23)cc1	10µM*	11%	-2%	8.9µM*	-13	15
Fc1cccc(-c2nc(CN3CCCC3c3nnc4ccccn34)co2)c1 (stereo not drawn)	/	1%	/	/	/	/
O=C(NCc1cccc(Cl)c1)c1ccc(-n2ccnc2)c2ccoc12	/	40µM*	0%	-8%	43	-1
CCOc1ccc(CN2CCC3(Cc4ccccc4CNC3=O)C2)cc1 (stereo not drawn)	/	-1%[6.33 µM]	/	/	/	/
Cc1c(C(=O)NC(c2ccc(F)cc2)c2nccn2C)oc2ccc(F)cc12 (stereo not drawn)	/	-5%	/	/	/	/
Cc1ccc(-c2cc(C(=O)OCC(=O)NCC3CCCO3)c3ccccc3n2)o1 (stereo not drawn)	/	19%	/	/	/	/
COc1ccc(NC(=O)c2cc(-c3ccccn3)n[nH]2)cc1Cl	/	0%	/	/	/	/
Cc1cccc(CN2CCC(CNC(=O)c3cnc(N4CCOCC4)c4ccccc34)CC2)c1	/	-14%	/	/	/	/
O=C1C(=O)N(C2CC2)C(=O)N1Cc1ncc(-c2cccc(Cl)c2)o1	/	10%	/	/	/	/
CCCNc1c(NC(=O)c2ccccc2OCC)c(=O)oc2ccccc12	/	-6%	/	/	/	/
Cc1c2ccccc2nc2c(F)c(N(C)C)c(F)c(F)c12	25µM*	-26%	5%	?	9	27
C(=N\Nc1ccccc1)/c1ccc(N2CCOCC2)cc1	-3%	14µM*	3%	-2%	16	-1
O=C(O)Cc1sc(Nc2ccc(Cl)cc2)nc1-c1cccs1	?	14µM*	5%	-7%	1	0
CCOC(=O)c1sc(NC(=O)Nc2ccccc2F)nc1C	1%	9%	-12%	-2%	-11	0
COc1ccc2cc(C(C)C(=O)NC3CCCCC3C)ccc2c1 (stereo not drawn)	/	-23%	/	/	/	/
COC(=O)c1sc(=S)n(-c2cccc(OC)c2)c1N	/	13µM*	/	/	/	/
Nc1ccc(-c2cc(C(=O)O)c3ccccc3n2)cc1	/	18µM*	/	/	/	/
Cc1ccc(C(=O)N2CCN(Cc3ncc(C(C)(C)C)o3)CC2)cc1	/	0%	/	/	/	/
O=C(CCCSc1ccccc1)Nc1nc(-c2ccco2)c(-c2ccco2)s1	-4%	16µM*	0%	1%	15	3
COc1cccc(C(=O)NCC(=O)NCc2ccc3cc(OC)ccc3c2)c1	/	-3%	/	/	/	/
O=C(CC12CC3CC(CC(C3)C1)C2)Nc1ccc(C(=O)c2ccccc2)cc1	/	12%	/	/	/	/
O=S(=O)(Nc1cc2nc3ccccc3nc2n1Cc1ccccc1)c1ccc(Cl)cc1	?	45µM*	-5%	?	4	17
CCCn1c(SCC(=O)Nc2ccc(F)c(F)c2)nc(O)cc1=O	/	-23%	/	/	/	/
CCOC(=O)c1nn(-c2ccc(F)cc2)c(=O)c2c(N)scc12	8%	?	-2%	0%	5	-1
SMILES	Vif-APOBEC3F blk	12-LOX inh	Glioma ERSR ind	Vif-A3G inh	TRPML1 inh	TRPML1 ag
Cc1scc(C(=O)NCC2CCCCC2)c1C	/	16µM*	/	/	/	/
c1cc(OCc2nnc(-c3cccs3)o2)cc(-n2cnnn2)c1	/	-24%	/	/	/	/
Cc1cc(-c2csc3nc[nH]c(=S)c23)cc(C)c1C	5%	28µM*	-9%	-12%	-12	1
CCn1c(O)c(C=Nc2ccccc2)sc1=S	-19%	?	2%	-8%	-7	0
CC1CCN(c2ccccc2NC(=S)NC(=O)C(C)(C)C)CC1	-1%	40µM*	-1%	1%	?	1
CC1CC1c1ccc(/C=C/C(=O)N(Cc2ccccc2)C2CC2)o1 (stereo not drawn)	/	8.9µM*	/	/	/	/
COc1cccc(CN(C)C(=O)CN2CCC(c3nc4ccccc4s3)CC2)c1OC	/	1%	/	/	/	/
CC(=O)C1=C(O)C(=O)N(c2cccc(Br)c2)C1c1ccccc1Cl (stereo not drawn)	5%	18µM*	-4%	0%	30	1
O=C(Nc1cccnc1)c1cc(-c2ccccn2)nc2ccccc12	/	22%	/	/	/	/
COc1ccc(/C(O)=C2/C(=O)C(=O)N(Cc3ccco3)C2c2cccs2)cc1 (stereo not drawn)	1%	20µM*	-1%	-7%	6	1
NC(N)=NCc1ccc(CN2CCCC2)cc1	/	45µM*	/	/	/	/
O=C(CSc1n[nH]c(-c2ccccn2)n1)Nc1ccc(Cl)cc1	7.9µM*	-25%	-4%	-7%	11	1
COc1cc(/C=C(/C#N)C(=O)c2c(Cl)cccc2Cl)cc(OC)c1OC	/	0.5µM*	/	/	/	/
CS(=O)(=O)c1ccccc1NC(=O)CNc1cc(Cl)ccc1N1CCCC1	/	4%	/	/	/	/
Oc1c(Cl)cc(Cl)c2cccnc12	-11%	20µM*!	-6%	-1%	-2	0
O=C(NNC(=S)NC(=O)c1ccc(F)cc1)c1ccc(Cl)cc1	/	18µM*	/	/	/	/
CCOC(=O)c1c(S(=O)(=O)N2CCCC2)nn(CC)c1C	/	13µM*	/	/	/	/
COc1ccccc1Nc1nc(-c2ccc3c(c2)CCC(=O)N3)cs1	/	10µM*	/	/	/	/
COc1cccc(OCc2nc3ccc(OC)cc3[nH]2)c1	/	19%	/	/	/	/
Cc1ccc(C(=O)NCc2nnc3cc(-c4nc(C5CC5)no4)ccn23)cc1F	/	-6%	/	/	/	/
COC(=O)Nc1ccccc1Cc1ccccc1	/	34%	/	/	/	/
N#Cc1ccccc1NC(=O)CN(Cc1ccco1)C1CCS(=O)(=O)C1 (stereo not drawn)	/	-8%	/	/	/	/
CC1(C)CC2(CC(c3ccccc3)Oc3cc(O)ccc32)NC(=S)N1 (stereo not drawn)	1%	32µM*	-4%	0%	0	0
